A selection: hits, their analogues and other compounds. The true share with any hit is near 12%.
Sfp inh – inhibitors of Bacillus subtilis Sfp phosphopantetheinyl transferase. Q9F4F7. Potency, µM, inactives show largest response in the series, negative = inhibition, most hits filed as inhibitors. 3.5% of 310,000 active. AID 1490. Biochemical Sfp PPTase activity, qHTS;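 note: the enzyme is Sfp with the accession as filed and its product quenches rhodamine fluorescence; 0% = enzyme reaction without inhibitor and -100% = no enzyme wells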
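Buffer: 50 mM Hepes-Na pH 7.6, 10 mM MgCl2, 0.01% Nonidet P-40, 0.01% BSA. Enzyme 15 nM, pre-exposed to compound 15 min; substrates then added and fluorescence change tracked over 30 min.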
JMJD2A Tudor inh – inhibitors of human JMJD2A Tudor domain; O75164; AlphaScreen JMJD2A-Tudor / H3K4me3 peptide binding; Potency, µM (highest dose often 114 µM), for the others: at the highest dose activity change, negative = inhibition, hits mostly inhibitors; 4.4% of 390,000 active; note: % is set by controls: 0 for no effect and ±100 for the full control effect; nearly all actives have a fitted effect of over 50% in size
BAZ2B inh – inhibitors of human BAZ2B bromodomain. Q9UIF8. AlphaScreen BAZ2B-H3K14Ac peptide displacement. Potency, µM (top dose mostly 114 µM), inactives show top-dose activity change, negative = inhibition, hits mostly inhibitors. 4.4% of 360,000 active. AID 504333; note: % is set by controls: 0 for no effect and ±100 for the full control effect; nearly all actives have a fitted effect of over 60% in size
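BAZ2B (50 nM) with biotin-H3(5-23)K14Ac peptide (50 nM) in PBS pH 7.4, 0.01% Tween-20, preformed 30 min, then compound 30 min at room temperature; top concentration 110uM. AlphaScreen streptavidin donor/nickel chelate acceptor beads (10 ug/mL final), 20 min dark, signal read.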
G9a block – inhibitors of human histone lysine methyltransferase G9a; G9a H3K9 monomethylation, AlphaScreen, 2 h; Potency, µM (doses to about 102 µM), for inactives: top-dose activity, negative = inhibition, usual class: inhibitors; 8.8% of 350,000 active; note: % is set by controls: 0 for no effect and ±100 for the full control effect; nearly all actives have a fitted effect of over 75% in size
Target sequence (Q96KQ7 913-1193 limits assumed): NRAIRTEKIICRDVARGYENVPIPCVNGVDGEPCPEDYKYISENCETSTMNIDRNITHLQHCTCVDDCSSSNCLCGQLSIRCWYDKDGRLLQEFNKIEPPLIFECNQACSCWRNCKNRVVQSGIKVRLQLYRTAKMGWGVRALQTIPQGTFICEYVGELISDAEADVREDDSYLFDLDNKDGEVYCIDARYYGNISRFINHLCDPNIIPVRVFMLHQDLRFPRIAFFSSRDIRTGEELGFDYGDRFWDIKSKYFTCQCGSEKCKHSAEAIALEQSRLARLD
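Readings reflect AlphaScreen signal from monomethyl-H3K9 antibody detection. HMT at 20 nM; substrate b-H3K9 500 nM; cofactor SAM 20 uM; 2 h RT reaction; compounds tested as titrations in qHTS with 15 min preincubation.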
HP1b binding inh – blocks HP1-beta chromodomain binding to methylated histone tails. P83916. AlphaScreen HP1-beta / biotin-H3K9me3 peptide binding. Potency, µM (titrated, usually from 114 µM), inactives show at the highest dose activity change, negative = inhibition, hits mostly inhibitors. 0.56% of 390,000 active. AID 540317; note: nearly all actives have a fitted effect of over 70% in size
Target sequence (P83916 whole entry, looked up): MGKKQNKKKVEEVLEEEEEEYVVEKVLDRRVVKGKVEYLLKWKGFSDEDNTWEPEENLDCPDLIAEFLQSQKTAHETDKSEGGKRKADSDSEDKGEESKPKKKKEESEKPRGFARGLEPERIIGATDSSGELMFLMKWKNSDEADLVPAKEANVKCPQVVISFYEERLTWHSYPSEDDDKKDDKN
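AlphaScreen: HP1-beta (50 nM) preformed 30 min with biotin-H3(1-18)K9me3 peptide (50 nM) in PBS pH 7.4, 0.01% Tween-20. Compound added for 30 min at RT, then streptavidin donor/nickel chelate acceptor beads (10 ug/mL) for 30 min.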
Numbers without * were called inactive; ? = inconclusive; . = no result given; ! = a repeat was not active; [ ] = remark or other dose. Calls come from the whole dose curve; as a rule, active = well fitted curve in the direction sought with a large enough effect; inconclusive = small, poorly fitted or top-dose-only effect, or another doubt; inactive = no such curve, though single readings can be large; an effect the other way counts as inactive or inconclusive. Potency is the fitted concentration of half-maximal effect.

SMILES	Sfp inh	JMJD2A Tudor inh	BAZ2B inh	G9a block	HP1b binding inh
O=S(=O)(Nc1nc2ccccc2nc1Cl)c1ccc(Br)cc1	71µM*	-16%	.	?	59%
O=C(NC(=S)NN1CCCCC1c1cccnc1)c1ccc(Cl)cc1Cl (centres undefined)	10%	-24%	-4%	71µM*	23%
COCCN(C(=O)CSc1nn(-c2ccc(F)cc2)c(=S)s1)c1c(N)n(CC(C)C)c(=O)[nH]c1=O	.	-12%	9%	8.9µM*	21%
COc1ccc(N=Nc2ccc(O)c3ncccc23)cc1	14%	22µM*	6.3µM*	-7%[59 µM]	-19%
COc1ccc2c(c1)-c1nc(NC(=O)c3cc(Cl)ccc3OC)sc1CC2	.	-18%	-10%	20µM*	21%
CC1CCN(S(=O)(=O)c2ccc3c(c2)N(CC(=O)NCCN(C)C)C(=O)CS3)CC1	.	-11%	-7%	-28%[59 µM]	27%
COc1cc(C(C)=O)ccc1OC(=O)c1cc2cccc(OC)c2oc1=O	-5%	-9%	-30%	35µM*	36%
Cc1cc(NC(=O)c2ccc(C#N)cc2)n(-c2ccccn2)n1	-2%	-17%	-8%	45µM*	26%
Cc1ccccc1NC(=O)c1ccc2c(c1)C(=O)N(CC(C)C)C2=O	14%	-1%	10%	-5%[0.501 µM]	27%
Cc1c(NC(=S)N/N=C/c2cc([N+](=O)[O-])ccc2O)c(=O)n(-c2ccccc2)n1C	-19%	28µM*	5.6µM*	56µM*	26%
COc1cccc(CN2c3ccc(Br)cc3C(=O)CS2(=O)=O)c1	.	-21%	-36%	?	54%
COC1=C(Nc2ccc(O)cc2)C(=O)c2ccccc2C1=O	?	45µM*	40µM*	28µM*	50µM*
COCCN1C(=O)c2oc3ccc(C)cc3c(=O)c2C1c1ccc(C(=O)OC)cc1 (centres undefined)	.	-7%	-21%	-31%[59 µM]	23%
CCC(=Nc1ccccc1O)C1=C(O)CC(c2ccccc2)CC1=O (centres undefined)	79µM*	-19%	-30%	-36%	6%
N#CC1=C(N)Oc2cc(O)c(Cl)cc2C1c1ccccc1F (centres undefined)	0%	-13%	-11%	50µM*	26%
CC1(C)CC(=O)C(C(c2ccc(F)cc2)C2C(=O)CC(C)(C)CC2=O)C(=O)C1	-33%	-2%	2%	?	52%
Cc1cccc(N2CCN(C(=O)c3cccc(N4CCCC4=O)c3)C(C)C2)c1 (centres undefined)	-2%	?	-17%	.	-22%
CCCCOc1ccc(/C(O)=C2/C(=O)C(=O)N(CCCOC)C2c2ccncc2)cc1 (centres undefined)	7%	-12%	6%	7%[12.7 µM]	5%
COc1ccc(/C=C/CN2CCN(CC(C)C)C(CCO)C2)cc1 (centres undefined)	12%	-14%	-2%	?	24%
Cc1ccccc1-c1noc(-c2ccccc2OCC(=O)Nc2ccccc2[N+](=O)[O-])n1	.	20µM*	?	14µM*	-11%
COc1ccc(-c2cc(C(=O)N3CCN(c4ccccc4F)CC3)c3ccccc3n2)c(OC)c1	11%	-11%	-17%	16%	43%
Cc1ccc(C(c2sc3nc(-c4ccco4)nn3c2O)N2CCN(c3ccc(F)cc3)CC2)cc1 (centres undefined)	.	?	-20%	-11%[59 µM]	?
COc1cc(S(=O)(=O)NCc2ccccc2Cl)ccc1-n1cnnn1	-9%	7%	?	13µM*	32%
COCCn1nnnc1C(c1ccc(OC)cc1OC)N1CCN(c2ccccc2)CC1 (centres undefined)	-12%	?	?	?	3%
O=c1/c(=C\c2ccc3c(c2)OCO3)sc2n1CCCN=2	7%	-16%	1%	-9%	0%
SMILES	Sfp inh	JMJD2A Tudor inh	BAZ2B inh	G9a block	HP1b binding inh
CCCn1c(SC/C(O)=C(\C#N)c2nc3ccccc3[nH]2)n[nH]c1=O	-4%	-12%	-13%	16%	27%
Cc1ccn2c(Nc3ccc4c(c3)OCO4)c(-c3ccc(N(C)C)cc3)nc2c1	.	?	.	2µM*	-3%
O=C1C2C3C=CC(CC3)C2C(=O)N1c1nccs1 (centres undefined)	-14%	50µM*	45µM*	-19%[59 µM]	-40%
COc1ccc(CN(CCC#N)C(=S)NC(=O)c2ccccc2)cc1	-5%	-32%	-35%	40µM*	20%
O=C(c1ccc2ccccc2c1)N1CCN(c2ccc([N+](=O)[O-])c(N3CCOCC3)c2)CC1	0%	?	?	?	?
C=C(C)Cn1c(SCC(=O)Nc2cccc(C)c2)nc2sc3c(c2c1=O)CCCC3	.	7%	-2%	-6%[59 µM]	5%
c1coc(CNc2ncnc3c2oc2ccccc23)c1	5%	-20%	?	56µM*	-10%
C[N+]1(CCCCCCC(=O)/C=N/O)CCCCCC1	1%	-6%	-28%	14µM*	22%
CSc1nsc(SCC(=O)Nc2ccc(F)cc2F)n1	-6%	17%	-5%	58%	57%
CC(C)CCNC(=O)C1CCN(C(=O)N2CCOc3ccc(Cl)cc32)CC1	.	-27%	-20%	-35%[59 µM]	23%
O=C(CNC(=O)c1ccccc1)OC(C(=O)Nc1ccc2c(c1)OCO2)c1ccccc1 (centres undefined)	.	-27%	.	.	.
CCN1/C(=C/c2ccc3cc(C)ccc3[n+]2C)Sc2ccc3sccc3c21	-21%	14µM*	45µM*	16µM*	-16%
CCC(CC)COC(=O)C1=C(C)NC(=O)NC1c1ccc(N(C)C)cc1 (centres undefined)	27%	?	?	16µM*	-10%
CC(C)(C)N1C(=O)[C@H]2[C@H]3[C@H](O)[C@H](O)C/C(=N/OCc4ccccc4)[C@@H]3CC[C@@H]2C1=O	2%	.	.	.	.
COC(=O)c1[nH]c(C)c(/C(O)=C2\C(=O)C(=O)N(CCN(C)C)C2c2cc(OC)ccc2OC)c1C (centres undefined)	-1%	?	-32%	50µM*	28%
O=C(Nc1ccc2oc(-c3cc(Br)ccc3Cl)nc2c1)c1cc2ccccc2o1	.	-27%	79µM*	?	38%
O=C1C(=NO)C(c2ccccc2)Oc2ccccc21 (centres undefined)	.	?	.	.	-16%
CCOC(=O)CSc1nnc(-c2ccco2)n1-c1ccc(C)cc1	-6%	-9%[57.1 µM]	-11%	-10%[12.7 µM]	39%
CN(C(=O)COC(=O)C12CC3CC(CC(Cl)(C3)C1)C2)c1ccccc1	.	16%	.	.	64%
COc1ccccc1CCC(=O)OCC(=O)Nc1ccc2[nH]c(=O)[nH]c2c1	.	-10%	2%	1%[12.7 µM]	20%
